From PubChem BioAssay AID1159580 (chemical genetic matrix, 2015)
The campaign covered roughly 5,500 compounds. About 2,000 (36%) were called active. Inconclusive results (about 18%) are left out. Cut-off read from the data, not from the text of the source: active = normalized growth mostly below about 0.91 (no sharp cut-off); inconclusive = no clear call, values can overlap the other calls; inactive = mostly above about 0.92. The list shows a part of the results.

Assay: chemical genetic growth profiling, strain panel (AID 1159580);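 note: tested at 20 µM; growth read once vehicle control cultures reached saturation at 30 °C; 1 = growth at the plate median or of vehicle wells; lower values mean less growth of the strain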
Conditions: growth OD

Measured: normalized growth

COc1cc(CNC(=O)CCCC/C=C/C(C)C)ccc1O
inactive: S. cerevisiae deletion strains, locus YJR043C, strain POL32, hits give low values 1 | S. cerevisiae deletion strains, locus YJR066W, strain TOR1, hits give low values 0.95 | S. cerevisiae deletion strains, locus YKL009W, strain mrt4, hits give low values 0.926 | S. cerevisiae deletion strains, locus YKL068W, hits give low values 1.01 | S. cerevisiae deletion strains, locus YKL085W, strain MDH1 (second series), hits give low values 1 | S. cerevisiae deletion strains, locus YKL085W, strain MDH1, hits give low values 1 | S. cerevisiae deletion strains, locus YKL160W, strain elf1, hits give low values 0.97 | S. cerevisiae deletion strains, locus YKL190W, strain CNB1, hits give low values 0.998 | S. cerevisiae deletion strains, locus YKR001C, strain vps1, hits give low values 0.997 | S. cerevisiae deletion strains, locus YKR026C, strain gcn3, hits give low values 0.97 | S. cerevisiae deletion strains, locus YKR091W, strain srl3, hits give low values 0.981 | S. cerevisiae deletion strains, locus YLL001W, strain dnm1, hits give low values 0.955 | S. cerevisiae deletion strains, locus YLL026W, hits give low values 0.987 | S. cerevisiae deletion strains, locus YLL041C, strain sdh2, hits give low values 0.987 | S. cerevisiae deletion strains, locus YLR027C, strain aat2, hits give low values 0.975 | S. cerevisiae deletion strains, locus YLR039C, strain RIC1, hits give low values 1.07 | S. cerevisiae deletion strains, locus YLR058C, strain SHM2, hits give low values 1.02 | S. cerevisiae deletion strains, locus YLR102C, strain apc9, hits give low values 0.986 | S. cerevisiae deletion strains, locus YLR113W, strain HOG1, hits give low values 1.02 | S. cerevisiae deletion strains, locus YLR221C, strain rsa3, hits give low values 0.978 | S. cerevisiae deletion strains, locus YLR258W, strain gsy2, hits give low values 0.986 | S. cerevisiae deletion strains, locus YLR262C, strain YPT6 (second series), hits give low values 0.966 | S. cerevisiae deletion strains, locus YLR262C, strain YPT6, hits give low values 1.11 | S. cerevisiae deletion strains, locus YLR268W, strain sec22, hits give low values 0.967 | S. cerevisiae deletion strains, locus YLR320W, strain mms22, hits give low values 0.995 | S. cerevisiae deletion strains, locus YLR330W, strain CHS5, hits give low values 1.02 | S. cerevisiae deletion strains, locus YLR342W, strain FKS1 (second series), hits give low values 1.02 | S. cerevisiae deletion strains, locus YLR342W, strain FKS1, hits give low values 0.978 | S. cerevisiae deletion strains, locus YLR357W, strain rsc2, hits give low values 1.03 | S. cerevisiae deletion strains, locus YLR370C, strain arc18, hits give low values 0.977 | S. cerevisiae deletion strains, locus YLR371W, strain rom2, hits give low values 1.01 | S. cerevisiae deletion strains, locus YLR384C, strain iki3, hits give low values 0.975 | S. cerevisiae deletion strains, locus YLR418C, strain cdc73, hits give low values 1 | S. cerevisiae deletion strains, locus YML016C, strain PPZ1, hits give low values 0.998 | S. cerevisiae deletion strains, locus YML032C, strain rad52, hits give low values 0.988 | S. cerevisiae deletion strains, locus YML120C, strain ndi1, hits give low values 0.984 | S. cerevisiae deletion strains, locus YML124C, strain tub3, hits give low values 0.986 | S. cerevisiae deletion strains, locus YMR058W, strain fet3, hits give low values 1 | S. cerevisiae deletion strains, locus YMR078C, strain ctf18, hits give low values 1 | S. cerevisiae deletion strains, locus YMR125W, strain sto1, hits give low values 1 | S. cerevisiae deletion strains, locus YMR129W, hits give low values 0.974 | S. cerevisiae deletion strains, locus YMR205C, strain PFK2, hits give low values 0.975 | S. cerevisiae deletion strains, locus YMR223W, strain ubp8, hits give low values 1 | S. cerevisiae deletion strains, locus YMR231W, strain pep5, hits give low values 1 | S. cerevisiae deletion strains, locus YMR307W, strain GAS1, hits give low values 1.04 | S. cerevisiae deletion strains, locus YNL067W, strain RPL9B, hits give low values 1 | S. cerevisiae deletion strains, locus YNL071W, strain lat1, hits give low values 0.979 | S. cerevisiae deletion strains, locus YNL183C, strain NPR1, hits give low values 0.96 | S. cerevisiae deletion strains, locus YNL209W, strain ssb2, hits give low values 1 | S. cerevisiae deletion strains, locus YNL233W, strain BNI4, hits give low values 0.995 | S. cerevisiae deletion strains, locus YNL248C, strain rpa49, hits give low values 0.926 | S. cerevisiae deletion strains, locus YNL250W, strain rad50, hits give low values 1.01 | S. cerevisiae deletion strains, locus YNL271C, strain bni1, hits give low values 0.984 | S. cerevisiae deletion strains, locus YNL298W, strain CLA4, hits give low values 0.992 | S. cerevisiae deletion strains, locus YNL307C, strain MCK1, hits give low values 0.988 | S. cerevisiae deletion strains, locus YNL322C, strain KRE1 (second series), hits give low values 0.98 | S. cerevisiae deletion strains, locus YNL322C, strain KRE1, hits give low values 1.01 | S. cerevisiae deletion strains, locus YNR049C, strain mso1, hits give low values 0.985 | S. cerevisiae deletion strains, locus YNR052C, strain pop2, hits give low values 0.985 | S. cerevisiae deletion strains, locus YOL012C, strain htz1 1.39 | S. cerevisiae deletion strains, locus YOL147C, strain pex11, hits give low values 0.973 | S. cerevisiae deletion strains, locus YOR001W, strain rrp6, hits give low values 0.956 | S. cerevisiae deletion strains, locus YOR061W, strain CKA2, hits give low values 1.02 | S. cerevisiae deletion strains, locus YOR069W, strain VPS5, hits give low values 1.01 | S. cerevisiae deletion strains, locus YOR070C, strain gyp1, hits give low values 0.99 | S. cerevisiae deletion strains, locus YOR080W, strain dia2, hits give low values 0.979 | S. cerevisiae deletion strains, locus YOR083W, strain WHI5, hits give low values 0.962 | S. cerevisiae deletion strains, locus YOR106W, strain vam3, hits give low values 0.967 | S. cerevisiae deletion strains, locus YOR136W, strain idh2, hits give low values 0.988 | S. cerevisiae deletion strains, locus YOR144C, strain elg1, hits give low values 0.996 | S. cerevisiae deletion strains, locus YOR184W, strain ser1, hits give low values 0.995 | S. cerevisiae deletion strains, locus YOR231W, strain MKK1, hits give low values 1.02 | S. cerevisiae deletion strains, locus YOR265W, strain rbl2, hits give low values 0.982 | S. cerevisiae deletion strains, locus YOR270C, strain vph1, hits give low values 1 | S. cerevisiae deletion strains, locus YOR290C, strain snf2, hits give low values 1 | S. cerevisiae deletion strains, locus YOR316C, strain cot1, hits give low values 0.987 | S. cerevisiae deletion strains, locus YPL051W, strain arl3, hits give low values 0.97 | S. cerevisiae deletion strains, locus YPL078C, strain atp4, hits give low values 0.974 | S. cerevisiae deletion strains, locus YPL106C, strain sse1, hits give low values 0.995 | S. cerevisiae deletion strains, locus YPL240C, strain hsp82, hits give low values 0.991 | S. cerevisiae deletion strains, locus YPL256C, strain CLN2, hits give low values 0.986 | S. cerevisiae deletion strains, locus YPR119W, strain clb2, hits give low values 0.994 | S. cerevisiae deletion strains, locus YPR141C, strain kar3, hits give low values 0.996 | S. cerevisiae deletion strains, locus YPR163C, strain tif3, hits give low values 0.981 | S. cerevisiae deletion strains, locus YPR167C, strain met16, hits give low values 1.01 | S. cerevisiae deletion strains, strain wtn01, hits give low values 0.963 | S. cerevisiae strains, strain wild type, hits give low values 1
